# Assay results as given in PubChem BioAssay (NCATS).
# Values without a mark were called inactive. Inconclusive results are not listed. Where a call stands in place of a potency, no number is given. Active and inactive are the calls of the source. Unless noted, calls follow the shape of the dose curve; as a rule, active = well fitted curve in the direction sought with a large enough effect; inconclusive = small, poorly fitted or top-dose-only effect, or another doubt; inactive = no such curve, though single readings can be large; an effect the other way counts as inactive or inconclusive.
# Legend:
# [1] = UWB1.289-WTBRCA1 Cancer Cell Toxicity qHTS against the NCATS CANVASS Library (AID 1347354); also: potency is read from the fitted curve at half-maximal effect
# Summary of the method: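 Luminescent ATP read-out (CellTiter-Glo, 15min at room temperature) measures survival after cells face an 11-point compound series for 72 hours at 37 degrees C/5% CO2.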
# [2] = G06 Cancer Cell Toxicity qHTS against the NCATS CANVASS Library (AID 1347368); also: nearly all actives have a fitted effect of over 60% in size; also: potency is read from the fitted curve at half-maximal effect
# Summary of the method: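 Dog G06 glioma line, 500 cells/well; cpds pin-transferred, 11-pt; 72 hr, 37C/5% CO2; CellTiterGlo luminescence (ATP) endpoint.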
# [3] = qHTS for Antimalaria activity screened against the NCATS CANVASS Library (AID 1347380); also: nearly all actives have a fitted effect of over 40% in size; also: potency is read from the fitted curve at half-maximal effect
# Summary of the method: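 Dd2 strain, infected erythrocytes 2.5% Hct final / 0.3% parasitemia. 11-pt qHTS titration, 72 h, 37C, 5% O2, 5% CO2. Lysis buffer + SYBR Green, 18 h, fluorescence 485/535 nm.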
# [4] = UWB1.289 Cancer Cell Toxicity qHTS against the NCATS CANVASS Library (AID 1347347); also: nearly all actives have a fitted effect of over 60% in size; also: potency is read from the fitted curve at half-maximal effect
# Summary of the method: (§1)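 ATP content after 72 h treatment, detected by CellTiter-Glo luminescence (15min room-temperature development), reflects cell viability. Wells contained 1000 cells and received compounds at 11 concentrations.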
# [5] = Panc-1005 Cancer Cell Toxicity qHTS against the NCATS CANVASS Library (AID 1347349); also: nearly all actives have a fitted effect of over 60% in size; also: potency is read from the fitted curve at half-maximal effect
# Summary of the method: as §1
# [6] = system: Zika virus NS2B-NS3 protease (linked construct); experiment: Primary screen NINDS Rhodamine qHTS for Zika virus inhibitors (AID 1347160); also: nearly all actives have a fitted effect of over 55% in size; also: potency is read from the fitted curve at half-maximal effect
# Summary of the method: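 Purified linked NS2B-NS3 protease (NS2B hydrophilic domain joined to NS3 protease by flexible linker), 25 nM in 10 mM Tris-HCl pH 8.0, 0.01% Tween 20. Compounds titrated, 15 min preincubation at room temperature; 1.5 microM Rhodamine110 substrate, FITC fluorescence change over 15 min.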
# [7] = target: Glucocorticoid receptor (Homo sapiens) (UniProt P04150); experiment: GR-GFP Redistribution (AID 450;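 active = compounds whose dose series gives a full or clear partial fitted curve of increased nuclear translocation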; also: potency is read from the fitted curve at half-maximal effect); details: U2OS GR-GFP nuclear translocation, laser cytometry, 2 h
# Sequence of Glucocorticoid receptor (Homo sapiens) (P04150 whole entry, looked up, the tested form may be a part): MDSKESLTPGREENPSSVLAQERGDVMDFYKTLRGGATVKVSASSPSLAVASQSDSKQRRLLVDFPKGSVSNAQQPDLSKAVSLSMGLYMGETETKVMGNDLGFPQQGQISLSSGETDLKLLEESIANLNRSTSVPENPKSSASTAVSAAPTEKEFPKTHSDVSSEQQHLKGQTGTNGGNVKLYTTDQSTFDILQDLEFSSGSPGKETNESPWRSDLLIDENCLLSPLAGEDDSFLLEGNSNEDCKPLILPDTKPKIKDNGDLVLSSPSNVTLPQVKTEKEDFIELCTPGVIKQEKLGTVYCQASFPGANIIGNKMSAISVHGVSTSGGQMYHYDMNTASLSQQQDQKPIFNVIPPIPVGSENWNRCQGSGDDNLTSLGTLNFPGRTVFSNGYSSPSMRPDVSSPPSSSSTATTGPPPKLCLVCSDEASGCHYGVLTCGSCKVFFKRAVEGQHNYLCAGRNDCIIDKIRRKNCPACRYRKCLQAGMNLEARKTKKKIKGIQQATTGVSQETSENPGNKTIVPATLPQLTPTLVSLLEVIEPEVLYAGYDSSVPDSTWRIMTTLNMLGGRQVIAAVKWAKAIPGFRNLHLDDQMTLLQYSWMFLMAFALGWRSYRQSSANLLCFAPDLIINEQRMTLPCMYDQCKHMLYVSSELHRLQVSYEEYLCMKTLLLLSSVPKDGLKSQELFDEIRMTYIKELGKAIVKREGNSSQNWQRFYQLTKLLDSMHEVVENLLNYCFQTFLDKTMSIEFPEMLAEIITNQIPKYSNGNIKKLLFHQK
# [8] = target: Glucocorticoid receptor (Homo sapiens) (UniProt P04150); experiment: GR-EFC Redistribution (AID 451; calls by dose curve; also: potency is read from the fitted curve at half-maximal effect); details: CHO-K1 GR-EFC translocation, beta-gal luminescence, 2 h
# Summary of the method: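 CHO-K1 cells stably expressing nuclear-localized β-gal enzyme acceptor and GR fused C-terminally to the enzyme donor fragment; ligand-driven nuclear translocation restores β-gal by complementation. Compounds titrated up to 46 uM final, 2 h at 37 °C; luminescence read.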
# [9] = target: 3',5'-cyclic-AMP phosphodiesterase 4B (Homo sapiens) (UniProt Q07343); experiment: qHTS Assay for Inhibitors of PDE-IV (AID 607; active = well fitted activation curve with a large enough effect in the main read-out, with a control signal flat, not every such curve was filed as active)
# Sequence of 3',5'-cyclic-AMP phosphodiesterase 4B (Homo sapiens) (Q07343 whole entry, looked up): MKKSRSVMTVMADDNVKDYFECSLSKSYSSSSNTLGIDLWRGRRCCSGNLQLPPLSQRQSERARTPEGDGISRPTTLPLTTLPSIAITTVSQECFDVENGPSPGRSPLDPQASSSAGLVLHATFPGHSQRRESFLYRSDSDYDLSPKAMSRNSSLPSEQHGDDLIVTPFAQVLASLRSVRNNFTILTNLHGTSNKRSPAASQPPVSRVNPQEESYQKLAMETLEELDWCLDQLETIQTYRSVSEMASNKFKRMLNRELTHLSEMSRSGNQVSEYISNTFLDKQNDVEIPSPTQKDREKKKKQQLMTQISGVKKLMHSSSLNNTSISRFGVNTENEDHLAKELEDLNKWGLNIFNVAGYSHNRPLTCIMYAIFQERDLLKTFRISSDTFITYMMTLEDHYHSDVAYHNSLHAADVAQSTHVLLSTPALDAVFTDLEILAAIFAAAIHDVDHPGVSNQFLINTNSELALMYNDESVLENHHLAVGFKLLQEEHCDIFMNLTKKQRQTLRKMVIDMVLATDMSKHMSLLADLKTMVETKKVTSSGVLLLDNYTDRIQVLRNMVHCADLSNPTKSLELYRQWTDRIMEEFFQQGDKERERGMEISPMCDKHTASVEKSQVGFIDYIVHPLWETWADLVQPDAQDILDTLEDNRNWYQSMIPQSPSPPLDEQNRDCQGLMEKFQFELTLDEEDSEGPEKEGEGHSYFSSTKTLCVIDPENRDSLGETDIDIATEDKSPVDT
# Summary of the method: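 ACTOne HEK293 cells carry a modified cAMP-gated CNG channel and express endogenous PDE4; plated 1000 cells/well, compounds up to 22.9 uM final. Membrane-potential dye fluorescence (ex 535/em 590) was read; parental cells received 10 uM forskolin + 100 uM RO 20-1724.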
structure (smiles),measurement,setting,value
C/C=C1/CN2CC[C@@]34c5ccccc5N(C)[C@@H]3[C@@H]2C[C@@H]1[C@H]4C(=O)OC,Potency,[1],inactive
same,Potency,[2],inactive
same,Potency,[3],inactive
C=CC(C)(C)[C@@]12C[C@H]3C(=O)N/C(=C/c4cnc[nH]4)C(=O)N3[C@@H]1Nc1ccccc12,Potency,[4],inactive
same,Potency,[5],inactive
same,Potency,[1],inactive
same,Potency,[2],inactive
same,Potency,[3],0.298 µM (active)
C=C[C@H]1CN2CCc3c([nH]c4cccc(OC)c34)[C@@H]2C[C@@H]1/C(=C\OC)C(=O)OC,Potency,[6],inactive
same,Potency,[5],inactive
same,Potency,[1],inactive
O[C@H]1C=C[C@@]23CCN(Cc4cc5c(cc42)OCO5)[C@@H]3C1,Potency,[4],11.8 µM (active)
same,Potency,[5],inactive
same,Potency,[2],inactive
CO[C@@H](/C=C/CC/C=C/C(=O)O)[C@@H](O)[C@H](C)/C=C(\C)[C@H](O)[C@H](C)C(=O)CCCC1CC(=O)NC(=O)C1,Potency,[4],inactive
same,Potency,[5],inactive
same,Potency,[1],inactive
same,Potency,[2],inactive
C1=C2CCCN[C@H]2C2CC1[C@H]1CCCCN1C2 (stereo not given in full),Potency,[4],inactive
same,Potency,[5],inactive
same,Potency,[1],inactive
same,Potency,[3],inactive
CO[C@H]([C@@H](C)[C@H]1O[C@]1(C)C[C@H](C)/C=C/C=C(\C)[C@H]1O[C@@H](CC(=O)O)CC[C@@H]1C)[C@@H](C)O,Potency,[4],0.0188 µM (active)
same,Potency,[5],0.0375 µM (active)
same,Potency,[2],0.0296 µM (active)
same,Potency,[3],0.0666 µM (active)
C/C=C1/CN2CC[C@]34C(=C(C(=O)OC)[C@H]1C[C@H]23)Nc1ccccc14,Potency,[6],inactive
same,Potency,[4],inactive
same,Potency,[1],inactive
same,Potency,[3],inactive
CN(C)[C@@H]1C(=O)C(C(N)=O)=C(O)[C@]2(O)C(=O)C3=C(O)c4c(O)cccc4[C@@](C)(O)[C@@H]3C[C@@H]12,Potency,[7],> 46 µM
same,Potency,[8],> 46 µM
same,Potency,[9],inactive
COC1C(O)C(C)OC(OC2C(Oc3cccc4c(O)c5c(=O)oc6ccc(C)c7c(=O)oc(c34)c5c67)OC(C)C(O)C2O)C1O (stereo not given),Potency,[5],16.8 µM (active)
same,Potency,[2],9.35 µM (active)
CO[C@@]12c3c(C)cc(O)c4c(=O)occ(c34)C(=O)[C@@H]1[C@]13COC(=O)c4c(O)cc(C)c(c41)C(=O)[C@H]2[C@@H]3OC(C)=O,Potency,[6],3.11 µM (active)
same,Potency,[4],5.94 µM (active)
same,Potency,[5],inactive
same,Potency,[2],inactive
same,Potency,[3],0.0075 µM (active)
COC1=C(C2=C(OC)C(=O)c3cc4c(c(O)c3C2=O)C(=O)O[C@H](C)C4)C(=O)c2c(cc3c(c2O)C(=O)O[C@H](C)C3)C1=O,Potency,[6],3.3 µM (active)
same,Potency,[1],inactive
same,Potency,[2],inactive
same,Potency,[3],inactive
CC[C@H]1CN2CCc3c([nH]c4cccc(OC)c34)[C@@H]2C[C@@H]1/C(=C\OC)C(=O)OC,Potency,[6],24.7 µM (active)
same,Potency,[1],inactive
same,Potency,[3],inactive
CCC(=O)N[C@@H](C[C@H](C)C(Cl)(Cl)Cl)C(=O)N1C(=O)C=C(OC)[C@@H]1C[C@H](C)C(Cl)Cl,Potency,[5],inactive
same,Potency,[1],inactive
same,Potency,[2],inactive
CC[C@@H]1CN2CCC3(Nc4cccc(OC)c4C3=O)[C@@H]2C[C@@H]1/C(=C\OC)C(=O)OC (stereo not given in full),Potency,[6],inactive
same,Potency,[5],inactive
same,Potency,[1],inactive
same,Potency,[2],inactive
C/C(=C\[C@H](C)C(=O)C[C@H](O)CC1CC(=O)NC(=O)C1)[C@@H]1OC(=O)/C=C/CC/C=C/C=C/[C@@H]1C,Potency,[6],44 µM (active)
same,Potency,[4],0.118 µM (active)
same,Potency,[5],0.0668 µM (active)
same,Potency,[2],0.0526 µM (active)
same,Potency,[3],0.941 µM (active)
C=C(C)[C@H]1C(=O)c2c3c(cc4c5c(n1c24)[C@@]1(C)[C@@H](CC[C@H]2[C@](C)(/C=C/C=C(\C)C(=O)O)[C@@H](O)CC[C@@]21C)C5)C1=CC(C)(C)OC(C)(C)[C@H]1[C@@H]3O,Potency,[6],2.2 µM (active)
same,Potency,[4],11.8 µM (active)
same,Potency,[5],8.41 µM (active)
same,Potency,[1],18.8 µM (active)
same,Potency,[3],7.47 µM (active)
C/C=C/[C@@H]1[C@H]2C[C@@H](C)CC[C@@H]2C(C)=C[C@H]1C(=O)c1c(O)c(-c2ccc(O)cc2)c[nH]c1=O,Potency,[6],22 µM (active)
same,Potency,[4],21.1 µM (active)
CC[C@@H]1CN2CCc3c([nH]c4cccc(OC)c34)[C@@H]2C[C@@H]1/C(=C\OC)C(=O)OC,Potency,[6],inactive
same,Potency,[2],23.5 µM (active)
CCCCC1CC[C@H]2CCCC(CCC)N12 (stereo not given in full),Potency,[6],inactive
same,Potency,[5],inactive
same,Potency,[1],inactive
same,Potency,[2],inactive
same,Potency,[3],inactive
C[C@]12CC(O)C3[C@@H](CCC4C[C@@H](O)CC[C@@]43CO)[C@@]1(O)CC[C@@H]2C1=CC(=O)OC1 (stereo not given in full),Potency,[6],44 µM (active)
same,Potency,[4],13.3 µM (active)
same,Potency,[2],13.2 µM (active)
same,Potency,[3],inactive
C[C@]12CC(O)C3[C@@H](CC[C@@H]4C[C@@H](O)CC[C@]34CO)[C@@]1(O)CC[C@@H]2C1=CC(=O)OC1 (stereo not given in full),Potency,[4],4.2 µM (active)
same,Potency,[2],4.18 µM (active)
same,Potency,[3],inactive
